# Where “and” joins values, the source holds several entries; their conditions need not be identical. Identical values can stand only once. Some compounds were tested as several samples or in several runs, with calls that do not always agree. Calls of active or inactive are those of the source. Where a call stands in place of a potency, no number is given. Unless noted, the call rests on the fitted dose curve; in most records, active means well fitted curve in the direction sought with a large enough effect in the repeat runs; inconclusive means weak or mixed curves; inactive means no such curve, though single readings can be large; an effect the other way counts as inactive or inconclusive.
# Legend:
# [1] = qHTS assay to identify small molecule antagonists of the glucocorticoid receptor (GR) signaling pathway - cell viability counter screen (AID 720693); further: nearly all actives have a fitted effect of over 55% in size; further: potency means the concentration at half of the fitted maximal effect
# [2] = qHTS assay for identifying genotoxic compounds that show differential cytotoxicity against isogenic chicken DT40 cell lines with known DNA damage response pathways - wild type cell line (AID 743012); further: nearly all actives have a fitted effect of over 60% in size; further: potency means the concentration at half of the fitted maximal effect
# How it was run: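 Quantitative HTS on parental DT40 cells: 40 h compound treatment at 37 C/5% CO2, with viability then determined by CellTiter-Glo luminescence. Values serve as the DNA repair-proficient reference for differential cytotoxicity.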
# [3] = qHTS assay for identifying genotoxic compounds that show differential cytotoxicity against isogenic chicken DT40 cell lines with known DNA damage response pathways - Rev3 mutant cell line (AID 743014); further: nearly all actives have a fitted effect of over 55% in size; further: potency means the concentration at half of the fitted maximal effect
# [4] = qHTS assay for identifying genotoxic compounds that show differential cytotoxicity against isogenic chicken DT40 cell lines with known DNA damage response pathways - Rad54/Ku70 mutant cell line (AID 743015); further: nearly all actives have a fitted effect of over 60% in size; further: potency means the concentration at half of the fitted maximal effect
# [5] = qHTS assay to identify small molecule antagonists of the androgen receptor (AR) signaling pathway - cell viability counter screen (AID 743033; further: nearly all actives have a fitted effect of over 45% in size; further: potency means the concentration at half of the fitted maximal effect)
# [6] = target: Androgen receptor (Homo sapiens) (UniProt P10275); assay: qHTS assay to identify small molecule antagonists of the androgen receptor (AR) signaling pathway (AID 743035; active means well fitted inhibition curve with a large enough effect in the signal ratio in the repeat runs, not every such curve was filed as active; inconclusive means weak or mixed curves, or effect the other way; inactive means no such curve, though single readings can be large or run the other way; the % refers to the signal ratio; further: potency means the concentration at half of the fitted maximal effect)
# How it was run: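 Cell line: GeneBLAzer AR-UAS-bla GripTite (HEK293). Stimulus: R1881 added after compound. Exposure: 16 h, 37C, 5% CO2. Readout: LiveBLAzer B/G FRET fluorescence after 2 h at room temperature.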
# [7] = target: Androgen receptor (Homo sapiens) (UniProt P10275); assay: qHTS assay to identify small molecule agonists of the androgen receptor (AR) signaling pathway (AID 743036; active means well fitted activation curve with a large enough effect in the signal ratio in the repeat runs, with a control signal flat, not every such curve was filed as active; inconclusive means weak or mixed curves, or effect the other way; inactive means no such curve, though single readings can be large or run the other way; the % refers to the signal ratio)
# How it was run: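 AR-UAS-bla HEK293 cells, plated 4 h before dosing, were treated with compound for 16 h at 37C. beta-Lactamase reporter read after 2 h with LiveBLAzer B/G FRET substrate at room temperature.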
# [8] = target: Androgen receptor (Homo sapiens) (UniProt P10275); assay: qHTS assay to identify small molecule agonists of the androgen receptor (AR) signaling pathway using the MDA cell line (AID 743040; further: nearly all actives have a fitted effect of over 20% in size); details: MDA-kb2 AR-luc cells, MMTV luciferase, 16 h, stronger effect = higher value
# How it was run: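 Cells plated, 5 h at 37C/0% CO2; compound or DMSO pinned; 16 h at 37C; ONE-Glo added; luminescence measured after 30 min at room temperature. Reporter line: MDA-kb2 with MMTV-luciferase responsive to AR and GR.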
# [9] = qHTS assay to identify small molecule antagonists of the androgen receptor (AR) signaling pathway using the MDA cell line - cell viability counter screen (AID 743041; further: nearly all actives have a fitted effect of over 45% in size; further: potency means the concentration at half of the fitted maximal effect)
# How it was run: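 Cells were plated at 3,000 per well and left 5 h. Compounds in DMSO were then pinned in, followed by R1881. After 16 h at 37C, CellTiter-Fluor fluorescence gave viability.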
# [10] = target: Androgen receptor (Homo sapiens) (UniProt P10275); assay: qHTS assay to identify small molecule antagonists of the androgen receptor (AR) signaling pathway using the MDA cell line (AID 743042; further: nearly all actives have a fitted effect of over 55% in size; further: potency means the concentration at half of the fitted maximal effect)
# How it was run: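 Antagonist mode: compounds plus R1881 agonist added to MDA-kb2 AR-luc cells, incubated 16 h at 37C. Luciferase reporter luminescence quantified, with multiplexed CellTiter-Fluor readout for cell viability.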
# [11] = system: thyroid hormone receptor (rat, GH3 cells); assay: qHTS assay to identify small molecule agonists of the thyroid receptor (TR) signaling pathway (AID 743066; calls by dose curve)
# [12] = qHTS assay to identify small molecule antagonists of the estrogen receptor alpha (ER-alpha) signaling pathway - cell viability counter screen (AID 743074; calls by dose curve;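 further: HEK293 cells carrying ER-alpha-UAS-bla reporter stimulated with 17beta-estradiol; nearly all actives have a fitted effect of over 45% in size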; further: potency means the concentration at half of the fitted maximal effect)
# [13] = qHTS assay to identify small molecule antagonists of the estrogen receptor alpha (ER-alpha) signaling pathway using the BG1 cell line - cell viability counter screen (AID 743081);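 further: compound given together with 17beta-estradiol as the ER stimulus; nearly all actives have a fitted effect of over 45% in size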; further: potency means the concentration at half of the fitted maximal effect
# Aromatase (Homo sapiens) = Aromatase (Homo sapiens) (UniProt P11511); assay: qHTS assay to identify aromatase inhibitors (AID 743083); further: nearly all actives have a fitted effect of over 55% in size; further: potency means the concentration at half of the fitted maximal effect
# [14] = qHTS assay to identify small molecule antagonists of the thyroid receptor (TR) signaling pathway - cell viability counter screen (AID 743064); further: nearly all actives have a fitted effect of over 50% in size; further: potency means the concentration at half of the fitted maximal effect
# How it was run: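 GH3.TRE-Luc rat pituitary cells dosed after 4 hr plating, co-stimulated with T3 at 1 nM final, incubated 23.5 h at 37 C. Viability measured in the same wells by CellTiter-Fluor fluorescence after 30 min further at 37 C.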
# [15] = qHTS assay to identify small molecule antagonists of the thyroid receptor (TR) signaling pathway (AID 743065); further: nearly all actives have a fitted effect of over 55% in size; further: potency means the concentration at half of the fitted maximal effect
# How it was run: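 Antagonism measured as loss of luciferase signal in GH3 cells stably carrying a TRE-luciferase reporter, co-treated with compound and T3 (1 nM final) for 23.5 h at 37 C. Viability was read in the same well by CellTiter-Fluor.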
# [16] = target: Estrogen receptor (Homo sapiens) (UniProt P03372); assay: qHTS assay to identify small molecule agonists of the estrogen receptor alpha (ER-alpha) signaling pathway (AID 743075; calls by dose curve;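 further: HEK293 GripTite cells with ER-alpha and UAS-driven beta-lactamase reporter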; further: potency means the concentration at half of the fitted maximal effect)
# [17] = target: Estrogen receptor (Homo sapiens) (UniProt P03372); assay: qHTS assay to identify small molecule agonists of the estrogen receptor alpha (ER-alpha) signaling pathway using the BG1 cell line (AID 743079); details: BG1Luc4E2 cells, ERE-luciferase agonist, 22 h; activation: at 70.3 µM (top of the series) unless noted; further: nearly all actives have a fitted effect of over 20% in size; further: potency means the concentration at half of the fitted maximal effect
# [18] = qHTS assay to identify small molecule antagonists of the estrogen receptor alpha (ER-alpha) signaling pathway using the BG1 cell line (AID 743080; calls by dose curve;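 further: BG1 cells stimulated with 17beta-estradiol alongside compound; nearly all actives have a fitted effect of over 25% in size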)
# How it was run: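 Endogenous full-length ER-alpha in BG1-Luc-4E2 cells drives a stably integrated 4×ERE luciferase gene; compounds were tested against 17beta-estradiol over 21.5 h, with luminescence and multiplexed viability fluorescence recorded.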
# [19] = target: Estrogen receptor (Homo sapiens) (UniProt P03372); assay: qHTS assay to identify small molecule antagonists of the estrogen receptor alpha (ER-alpha) signaling pathway (AID 743069; active means well fitted curve in the direction sought with a large enough effect in the signal ratio in the repeat runs, not every such curve was filed as active; inconclusive means weak or mixed curves, or effect the other way; inactive means no such curve, though single readings can be large or run the other way; the % refers to the signal ratio)
# How it was run: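 ER-alpha-UAS-bla GripTite HEK293 line; 2% charcoal-stripped FBS overnight; plated, 4 hr 37C/5% CO2; cpd in DMSO + 17beta-estradiol, 18 hr 37C; LiveBLAzer B/G FRET substrate 2 hr RT; fluorescence intensity.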
# Aromatase (Homo sapiens), sequence (P11511 whole entry, looked up): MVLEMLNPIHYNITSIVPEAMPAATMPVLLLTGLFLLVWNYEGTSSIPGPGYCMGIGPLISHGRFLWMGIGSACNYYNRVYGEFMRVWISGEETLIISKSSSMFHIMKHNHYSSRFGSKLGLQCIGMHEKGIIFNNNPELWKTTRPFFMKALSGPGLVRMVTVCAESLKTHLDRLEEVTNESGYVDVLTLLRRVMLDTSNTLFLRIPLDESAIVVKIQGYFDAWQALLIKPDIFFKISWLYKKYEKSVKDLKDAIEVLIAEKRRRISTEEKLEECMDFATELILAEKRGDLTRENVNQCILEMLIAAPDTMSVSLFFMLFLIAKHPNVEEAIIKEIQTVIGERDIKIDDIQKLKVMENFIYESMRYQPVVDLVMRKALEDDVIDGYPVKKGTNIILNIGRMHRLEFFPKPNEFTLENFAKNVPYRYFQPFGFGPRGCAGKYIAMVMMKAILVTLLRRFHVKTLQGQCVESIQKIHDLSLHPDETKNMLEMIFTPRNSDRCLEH
# Estrogen receptor (Homo sapiens), sequence (P03372 whole entry, looked up): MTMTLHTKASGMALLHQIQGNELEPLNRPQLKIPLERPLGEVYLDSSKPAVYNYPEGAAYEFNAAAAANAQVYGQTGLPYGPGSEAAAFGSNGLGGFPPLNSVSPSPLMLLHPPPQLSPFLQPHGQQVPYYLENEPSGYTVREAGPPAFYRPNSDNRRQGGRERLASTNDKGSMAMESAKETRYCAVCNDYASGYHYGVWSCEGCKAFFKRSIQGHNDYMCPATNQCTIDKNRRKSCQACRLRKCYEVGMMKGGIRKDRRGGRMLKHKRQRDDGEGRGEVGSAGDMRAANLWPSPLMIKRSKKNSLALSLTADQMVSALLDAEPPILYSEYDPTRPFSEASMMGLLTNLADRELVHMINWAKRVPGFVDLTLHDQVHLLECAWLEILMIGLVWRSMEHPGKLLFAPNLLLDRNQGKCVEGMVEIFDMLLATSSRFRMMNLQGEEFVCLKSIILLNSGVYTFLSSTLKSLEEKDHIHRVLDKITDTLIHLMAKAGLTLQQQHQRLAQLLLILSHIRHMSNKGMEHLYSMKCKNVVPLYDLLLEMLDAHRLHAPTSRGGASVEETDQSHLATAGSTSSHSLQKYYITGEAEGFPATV
# Androgen receptor (Homo sapiens), sequence (P10275 whole entry, looked up): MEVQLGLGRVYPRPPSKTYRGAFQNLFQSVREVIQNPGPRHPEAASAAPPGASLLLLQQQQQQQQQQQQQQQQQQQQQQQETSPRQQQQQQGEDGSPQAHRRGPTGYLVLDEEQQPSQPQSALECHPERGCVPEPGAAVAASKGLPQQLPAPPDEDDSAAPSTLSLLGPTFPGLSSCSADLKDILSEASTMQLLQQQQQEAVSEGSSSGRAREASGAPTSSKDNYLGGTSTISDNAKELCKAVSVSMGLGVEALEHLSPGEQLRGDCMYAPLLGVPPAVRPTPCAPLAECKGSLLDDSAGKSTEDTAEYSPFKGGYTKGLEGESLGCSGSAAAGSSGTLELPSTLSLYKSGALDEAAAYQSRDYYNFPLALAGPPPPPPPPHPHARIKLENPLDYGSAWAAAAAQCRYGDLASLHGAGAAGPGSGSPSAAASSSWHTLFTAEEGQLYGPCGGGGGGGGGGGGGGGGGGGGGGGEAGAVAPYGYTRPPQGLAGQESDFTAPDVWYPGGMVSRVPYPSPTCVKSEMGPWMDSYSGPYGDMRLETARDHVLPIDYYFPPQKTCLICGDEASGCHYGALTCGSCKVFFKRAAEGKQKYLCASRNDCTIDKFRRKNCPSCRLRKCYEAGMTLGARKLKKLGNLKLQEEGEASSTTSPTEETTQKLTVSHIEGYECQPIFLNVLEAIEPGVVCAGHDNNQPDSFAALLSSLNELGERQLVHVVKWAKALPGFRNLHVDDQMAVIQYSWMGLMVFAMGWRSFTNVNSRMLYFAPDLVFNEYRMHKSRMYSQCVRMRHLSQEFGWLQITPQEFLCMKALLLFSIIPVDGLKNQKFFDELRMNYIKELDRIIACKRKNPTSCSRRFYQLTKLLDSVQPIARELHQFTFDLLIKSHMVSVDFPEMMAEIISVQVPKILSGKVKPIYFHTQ
smiles,measurement,setting,value
CC(C)=CC1C(C(=O)OCN2C(=O)C3=C(CCCC3)C2=O)C1(C)C (stereo not drawn),Potency,[1],inactive
same,Potency,[2],43.3 µM (active)
same,Potency,[3],inactive
same,Potency,[4],27.3 µM (active)
same,Potency,[5],inactive
same,Potency,[6],43.6 µM (active)
same,Potency,[7],inactive
same,activity change,[8]; at 70.3 µM (top of the series),7.43% (inactive) and -10.5% (inactive)
same,Potency,[9],inactive
same,Potency,[10],inactive
same,Potency,[11],inactive
same,Potency,[12],inactive
same,Potency,[13],inactive
same,Potency,Aromatase (Homo sapiens),inactive
O=[N+]([O-])c1ccc(Cl)c([N+](=O)[O-])c1,Potency,[1],19.8 µM (active)
same,Potency,[2],2.77 µM (active) and 1.72 µM (active)
same,Potency,[3],1.75 µM (active) and 2.17 µM (active)
same,Potency,[4],1.24 µM (active) and 1.93 µM (active)
same,Potency,[5],11.1 µM (active) and 17.4 µM (active)
same,Potency,[6],9.92 µM (active) and 19.5 µM (active)
same,activity change,[8]; at 70.3 µM (top of the series),-11.5% (inactive)
same,activity change,[8]; at 95 µM (top of the series),-10.5% (inactive)
same,Potency,[9],15.6 µM (active) and 13.7 µM (active)
same,Potency,[10],8.77 µM (active) and 8.63 µM (active)
same,Potency,[14],15.6 µM (active) and 6.11 µM (active)
same,Potency,[15],4.39 µM (active) and 4.86 µM (active)
same,Potency,[11],inactive
same,Potency,[12],49.7 µM (active) and 24.5 µM (active)
same,Potency,[16],inactive
same,Potency,[13],62.1 µM (active) and 61.1 µM (active)
same,Potency,Aromatase (Homo sapiens),6.21 µM (active) and 8.63 µM (active)
CCOS(=O)(=O)OCC,Potency,[1],inactive
same,Potency,[2],inactive
same,Potency,[3],inactive and 54.5 µM (active)
same,Potency,[4],inactive
same,Potency,[5],inactive
same,Potency,[9],inactive
same,Potency,[14],inactive
same,Potency,[15],inactive
same,Potency,[11],inactive
same,Potency,[12],inactive
same,Potency,[16],inactive
same,Potency,[17],inactive
same,Potency,[18],inactive
same,Potency,[13],inactive
same,Potency,Aromatase (Homo sapiens),inactive
COP(=O)(NC(C)=O)SC (stereo not drawn),Potency,[1],inactive
same,Potency,[2],inactive and 68.6 µM (active)
same,Potency,[3],inactive and 27.3 µM (active)
same,Potency,[4],inactive and 30.6 µM (active)
same,Potency,[5],inactive
same,Potency,[9],inactive
same,Potency,[14],inactive
same,Potency,[15],inactive
same,Potency,[11],inactive
same,Potency,[12],inactive
same,Potency,[13],inactive
same,Potency,Aromatase (Homo sapiens),inactive
CS(=O)(=O)NC(=O)c1cc(Oc2ccc(C(F)(F)F)cc2Cl)ccc1[N+](=O)[O-],Potency,[1],inactive
same,Potency,[2],inactive
same,Potency,[3],inactive
same,Potency,[4],inactive
same,Potency,[5],inactive
same,Potency,[9],inactive
same,Potency,[14],inactive
same,Potency,[15],inactive
same,Potency,[11],inactive
same,Potency,[12],inactive
same,Potency,[13],inactive
same,Potency,Aromatase (Homo sapiens),inactive
CCC/C=N/O,Potency,[1],inactive
same,Potency,[2],inactive
same,Potency,[3],inactive
same,Potency,[4],inactive
same,Potency,[5],inactive
same,Potency,[9],inactive
same,Potency,[14],inactive
same,Potency,[15],inactive
same,Potency,[11],inactive
same,Potency,[12],inactive
same,Potency,[16],inactive
same,Potency,[17],inactive
same,Potency,[18],inactive
same,Potency,[13],inactive
same,Potency,Aromatase (Homo sapiens),inactive
CC1(C)Cc2cccc(O)c2O1,Potency,[1],inactive
same,Potency,[2],inactive
same,Potency,[3],inactive
same,Potency,[4],inactive
same,Potency,[5],inactive
same,Potency,[9],inactive
same,Potency,[14],inactive
same,Potency,[15],inactive
same,Potency,[11],inactive
same,Potency,[19],inactive
same,Potency,[12],inactive
same,Potency,[16],inactive
same,Potency,[17],inactive
same,Potency,[18],inactive
same,Potency,[13],inactive
same,Potency,Aromatase (Homo sapiens),inactive
O=C(O)c1nn(Cc2ccc(Cl)cc2Cl)c2ccccc12,Potency,[1],inactive
same,Potency,[2],inactive
same,Potency,[3],inactive
same,Potency,[4],inactive
same,Potency,[5],inactive
same,Potency,[6],inactive
same,activity change,[8]; at 70.3 µM (top of the series),1.75% (inactive) and 0.87% (inactive)
same,Potency,[9],inactive
same,Potency,[10],inactive
same,Potency,[14],inactive
same,Potency,[11],inactive
same,Potency,[12],inactive
same,Potency,[16],95.2 nM [inconclusive] (active) and inactive
same,Potency,[17],6.68 µM (active) and inactive
same,Potency,[18],inactive
same,Potency,[13],inactive
same,Potency,Aromatase (Homo sapiens),inactive
CCCCOC(=O)COC(=O)c1ccccc1C(=O)OCCCC,Potency,[1],inactive
same,Potency,[2],inactive
same,Potency,[3],inactive
same,Potency,[4],inactive
same,Potency,[5],inactive
same,Potency,[9],inactive
same,Potency,[14],inactive
same,Potency,[15],inactive
same,Potency,[11],inactive
same,Potency,[19],inactive
same,Potency,[12],inactive
same,Potency,[16],inactive
same,Potency,[17],inactive
same,Potency,[18],inactive
same,Potency,[13],inactive
same,Potency,Aromatase (Homo sapiens),inactive
CCNc1nc(Cl)nc(NC(C)(C)C#N)n1,Potency,[1],inactive
same,Potency,[2],inactive
same,Potency,[3],inactive
same,Potency,[4],inactive
same,Potency,[5],inactive
same,Potency,[9],inactive
same,Potency,[14],inactive
same,Potency,[15],inactive
same,Potency,[11],inactive
same,Potency,[12],inactive
same,Potency,[13],inactive
same,Potency,Aromatase (Homo sapiens),inactive
O=C1CCCO1,Potency,[1],inactive
same,Potency,[2],inactive
same,Potency,[3],inactive
same,Potency,[4],inactive
same,Potency,[5],inactive
same,Potency,[6],inactive
same,Potency,[7],inactive
same,activity change,[8]; at 70.3 µM (top of the series),-2.47% (inactive) and -0.181% (inactive)
same,Potency,[9],inactive
same,Potency,[10],inactive
same,Potency,[14],inactive
same,Potency,[15],inactive
same,Potency,[11],inactive
same,Potency,[12],inactive
same,Potency,[13],inactive
same,Potency,Aromatase (Homo sapiens),inactive
N#Cc1cccnc1,Potency,[1],inactive
same,Potency,[2],inactive
same,Potency,[3],inactive
same,Potency,[4],inactive
same,Potency,[5],inactive
same,Potency,[9],inactive
same,Potency,[14],inactive
same,Potency,[15],inactive
same,Potency,[11],inactive
same,Potency,[12],inactive
same,Potency,[16],inactive
same,Potency,[17],inactive
same,Potency,[18],inactive
same,Potency,[13],inactive
same,Potency,Aromatase (Homo sapiens),inactive
C=CC(=O)OCC(CC)(COC(=O)C=C)COC(=O)C=C,Potency,[1],12.6 µM (active) and 11 µM (active)
same,Potency,[2],2.8 µM (active) and 3.06 µM (active)
same,Potency,[4],2.5 µM (active) and 2.43 µM (active)
same,Potency,[5],7.97 µM (active) and 12.3 µM (active)
same,Potency,[6],4.48 µM (active)
same,activity change,[8]; at 70.3 µM (top of the series),-11.9% (inactive)
same,activity change,[8]; at 95 µM (top of the series),-11.2% (inactive)
same,Potency,[9],62.8 µM (active) and 30.6 µM (active)
same,Potency,[10],8.87 µM (active) and 6.86 µM (active)
same,Potency,[14],4.99 µM (active) and 6.86 µM (active)
same,Potency,[15],3.15 µM (active) and 4.33 µM (active)
same,Potency,[11],inactive
same,Potency,[12],56.4 µM (active) and 54.9 µM (active)
same,Potency,[16],22.5 µM [inconclusive] (active) and 9.77 µM [inconclusive] (active)
same,Potency,[13],79 µM (active) and 54.5 µM (active)
same,Potency,Aromatase (Homo sapiens),4.99 µM (active) and 6.86 µM (active)

# — PubChem BioAssay (Tox21)
